Reference: PubChem BioAssay AID1159580 (chemical genetic matrix, 2015)
Out of some 5,500 compounds screened, about 2,000 (36%) were called active. Inconclusive results (about 18%) are left out. No stated cut-off is given here; in the data, active means normalized growth mostly below about 0.91 (no sharp cut-off); inconclusive means no clear call, values can overlap the other calls; inactive means mostly above about 0.92. This is one part of the list.

Assay: chemical genetic growth profiling, strain panel (AID 1159580);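 further: tested at 20 µM; growth read once vehicle control cultures reached saturation at 30 °C; 1 = growth at the plate median or of vehicle wells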
Details: growth OD
[1] = S. cerevisiae deletion strains, locus YAL013W, strain DEP1, stronger effect = lower value
[2] = S. cerevisiae deletion strains, locus YBR229C, strain ROT2, stronger effect = lower value
[3] = S. cerevisiae deletion strains, locus YDL101C, strain DUN1, stronger effect = lower value
[4] = S. cerevisiae deletion strains, locus YDR150W, strain NUM1, stronger effect = lower value
[5] = S. cerevisiae deletion strains, locus YEL061C, strain CIN8, stronger effect = lower value
[6] = S. cerevisiae deletion strains, locus YGR078C, strain PAC10, stronger effect = lower value
[7] = S. cerevisiae deletion strains, locus YHR030C, strain SLT2, stronger effect = lower value
[8] = S. cerevisiae deletion strains, locus YHR087W, strain rtc3, stronger effect = lower value
[9] = S. cerevisiae deletion strains, locus YJR043C, strain POL32, stronger effect = lower value
[10] = S. cerevisiae deletion strains, locus YJR075W, strain HOC1, stronger effect = lower value
[11] = S. cerevisiae deletion strains, locus YLR039C, strain RIC1, stronger effect = lower value
[12] = S. cerevisiae deletion strains, locus YLR058C, strain SHM2 (second series), stronger effect = lower value
[13] = S. cerevisiae deletion strains, locus YLR085C, strain ARP6, stronger effect = lower value
[14] = S. cerevisiae deletion strains, locus YLR262C, strain YPT6, stronger effect = lower value
[15] = S. cerevisiae deletion strains, locus YML094W, strain GIM5, stronger effect = lower value
[16] = S. cerevisiae deletion strains, locus YMR219W, strain ESC1, stronger effect = lower value
[17] = S. cerevisiae deletion strains, locus YMR263W, strain SAP30, stronger effect = lower value
[18] = S. cerevisiae deletion strains, locus YNL153C, strain GIM3, stronger effect = lower value
[19] = S. cerevisiae deletion strains, locus YNL298W, strain CLA4 (second series), stronger effect = lower value
[20] = S. cerevisiae deletion strains, locus YNL322C, strain KRE1, stronger effect = lower value
[21] = S. cerevisiae deletion strains, locus YNR030W, strain Alg12, stronger effect = lower value
[22] = S. cerevisiae deletion strains, locus YPL055C, strain LGE1, stronger effect = lower value
[23] = S. cerevisiae deletion strains, locus YPL241C, strain CIN2, stronger effect = lower value
[24] = S. cerevisiae deletion strains, locus YPR135W, strain CTF4, stronger effect = lower value

Measured: normalized growth

N#Cc1ccc(Oc2ccc(Cl)cc2)nc1
inactive: [1] 1.04 | [2] 0.975 | [3] 0.944 | S. cerevisiae deletion strains, locus YDL134C, strain PPH21, stronger effect = lower value 0.985 | [4] 1.01 | [5] 0.977 | [6] 1 | S. cerevisiae deletion strains, locus YGR229C, strain SMI1, stronger effect = lower value 0.987 | [7] 0.86 | [8] 0.992 | [9] 0.984 | [10] 0.968 | [11] 1.09 | [12] 0.966 | [13] 1.05 | [14] 1.05 | [15] 1.03 | [16] 0.971 | [17] 1.02 | [18] 0.986 | [19] 0.977 | [20] 0.98 | [21] 1.02 | S. cerevisiae deletion strains, locus YOL006C, strain TOP1, stronger effect = lower value 0.903 | [22] 1.14 | [23] 0.886 | [24] 1.2

NC(=S)c1ccc(Oc2ccc(Cl)cc2)nc1
active: [1] 0.064 | [2] 0.0587 | [3] 0.0679 | [4] 0.0611 | [5] 0.0551 | [6] 0.0731 | [7] 0.0713 | [8] 0.0597 | S. cerevisiae deletion strains, locus YJL187C, strain SWE1, stronger effect = lower value 0.0568 | [9] 0.0583 | [10] 0.0782 | [11] 0.0764 | [12] 0.0563 | [13] 0.0896 | [14] 0.0758 | [15] 0.0624 | [16] 0.0569 | [17] 0.0585 | S. cerevisiae deletion strains, locus YMR307W, strain GAS1, stronger effect = lower value 0.112 | [18] 0.0622 | [19] 0.0667 | [20] 0.0647 | [21] 0.0581 | [22] 0.0942 | [23] 0.0912 | [24] 0.194 | S. cerevisiae strains, strain wild type, stronger effect = lower value 0.0499
